Test results reported in PubChem BioAssay.

What follows are compounds tested on Plasmodium falciparum Sir2 (PF13_0152, Sir2A) (assay: pfSir2 binders on small-molecule microarrays, primary screen, biochemical, small-molecule microarray, 635 nm fluorescence (AID 1098;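 also: score merges spot fluorescence intensity with its signal-to-noise ratio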)). Settings: small-molecule microarray binding, fluorescence 635 nm; higher = more signal.
Compound `C=CCNC(=O)[C@H]1[C@@H]2C(=O)O[C@@H](c3ccccc3)[C@@H](c3ccccc3)N2[C@@H](c2ccc(O)cc2)[C@]12C(=O)N(C(=O)OCCOC)c1ccc(C#Cc3ccc(OC)cc3)cc12` has a composite z-score of 1.21. `O=C1OC[C@@H](c2ccccc2)n2cc(/C=C/c3ccccc3)cc21` was tested, and the composite z-score was 0.753. For `COc1c(C)cc(-c2nc(-c3ccccc3)c3c(c2C)CO[Si]3(C(C)C)C(C)C)cc1C`, the composite z-score was -0.186. `C=C(CCCC)/C(=C/C[C@@H](OC(C)=O)c1cccc(OCCO)c1)c1cc(C(=O)OC)ccc1OC` showed a composite z-score of 1.31. For `CC1CC/C=C\[C@H]2OC34C=CCN(C(C)C)C(=O)[C@H]3N(C(C)CO)C(=O)[C@@H]4C2C(=O)O1` (stereo not given in full), the composite z-score was 0.048. In the case of `CCCCC(=C=CC[C@@H](O)c1ccc(OCCO)cc1)CCO`, the composite z-score was 0.413. `COc1ccc(C(=O)Nc2ccc(CN3C(=O)[C@]4(O[C@H](CC(=O)N(CCO)Cc5ccccc5)[C@@H]([Si](C)(C)c5ccc(OC)cc5)[C@@H]4C)c4ccccc43)cc2)cc1` was tested, and the composite z-score was 1.11. `COC(=O)[C@@]1(Cc2ccc(F)cc2)[C@H]2c3cc(C(=O)N(C)C)n(Cc4ccc(C(F)(F)F)nc4)c3C[C@H]2CN1C(=O)c1ccccc1` was tested, and the composite z-score was 1.12. `O=C(NCCN1CCOCC1)[C@@H]1c2ccccc2C(=O)N(CC23CC4CC(CC(C4)C2)C3)[C@H]1c1ccc(CO)cc1` gave a composite z-score of 1.13. Compound `CO[C@H]1O[C@H](CO)[C@@H](OC(=O)Nc2cccc(F)c2)[C@H](OC(=O)Nc2ccc3c(c2)OCO3)[C@@H]1OC(=O)Nc1ccc2c(c1)OCO2` has a composite z-score of 1.13. With `CN(C)CCCCCCNC(=O)[C@@H]1C[C@@H]2C(=O)N[C@@H](CCCC[N+](C)(C)C)C(=O)N2[C@@H]1c1cccc(OCCO)c1` the composite z-score was 0.512. In the case of `CN(C)C(=O)[C@]1(CCS(=O)(=O)c2ccccc2)N=C(c2ccc(OCCCO)cc2)O[C@@H]1c1ccccc1CN=[N+]=[N-]`, the composite z-score was 1.45. Compound `CN1C(=O)C2C=CC(C(O)c3ccc([N+](=O)[O-])cc3)N(Nc3ccccc3)C2C1=O` (stereo not given) has a composite z-score of 1.25. In the case of `CCOC(=O)C[C@H]1[C@H](OC(=O)c2ccccc2-c2ccccc2)[C@@H](NC(=O)CC(C)C)c2cc(OCCCO)ccc2N1C(=O)c1ccccc1`, the composite z-score was 0.461. Work on `O=C1C2C=CC(C(O)C3CC=CCC3)N(Nc3ccc([N+](=O)[O-])cc3)C2C(=O)N1c1ccccc1` (stereo not given) yielded a composite z-score of 0.811. For `COc1cccc(C)c1NC(=O)O[C@H]1[C@H](OC(=O)Nc2ccc3c(c2)OCO3)[C@H](OC(=O)Nc2ccc3c(c2)OCO3)[C@@H](OC)O[C@@H]1CO`, the composite z-score was 1.28. Work on `CC(C)(C)OC(=O)CC[C@]1(C(N)=O)N=C(c2ccc(OCCCO)cc2)O[C@H]1c1ccccc1N=[N+]=[N-]` yielded a composite z-score of 0.793. `C=CCN1C(=O)[C@]2(O[C@H](CCO)[C@@H]([Si](C)(C)c3ccc(OC)cc3)[C@@H]2C)c2cc(N3C(=O)c4ccccc4Oc4ccccc43)ccc21` gave a composite z-score of 1.16. In the case of `C=C(/C=C\CNS(=O)(=O)c1ccc(C)cc1)[C@H](O)[C@H]1CCCN1S(=O)(=O)c1ccccc1[N+](=O)[O-]`, the composite z-score was 0.0251. `COC(=O)[C@@]1(Cc2ccc(F)cc2)[C@H]2c3cc(C(=O)N4CCCC4)n(C[C@H](O)CO)c3C[C@H]2CN1C(=O)c1ccccc1` showed a composite z-score of 0.543. With `O=C1O[C@H](c2ccccc2)[C@H](c2ccccc2)N2[C@H]1[C@@H](C(=O)O)[C@]1(C(=O)Nc3ccccc31)[C@H]2c1ccc(OCCO)cc1` the composite z-score was 0.975. Compound `COc1ccc(CCNC(=O)[C@@H]2c3ccccc3C(=O)N(C(C)C)[C@H]2c2ccc(CO)cc2)cc1` has a composite z-score of 0.37. Work on `O=C1O[C@@H](c2ccccc2)[C@@H](c2ccccc2)N2[C@@H](c3ccc(OCCO)cc3)[C@]3(C(=O)Nc4ccc(C#CC5=CCCCC5)cc43)[C@@H](C(=O)Nc3nc4ccccc4s3)[C@H]12` yielded a composite z-score of 1.63. `C=C(COC)C(=O)CC[C@@H](OC(=O)c1ccccc1-c1ccccc1C(=O)O)c1ccccc1OCCO` was tested, and the composite z-score was 0.664. `CCOC(=O)C[C@H]1[C@H](OC(=O)Cc2ccc3c(c2)OCO3)[C@@H](NC(=O)CC(C)C)c2cc(OCCCO)ccc2N1C(=O)c1ccc2ccccc2n1` gave a composite z-score of 1.26. In the case of `COC(=O)Cn1c(C(=O)N(C)C)cc2c1C[C@H]1CN(C(=O)c3ccccc3)[C@@](Cc3ccccc3)(C(=O)OC)[C@@H]21`, the composite z-score was 0.272. With `C[C@@]1([C@@H](NS(=O)(=O)c2cccc3cccnc23)c2ccc(-c3ccccc3)cc2)C[C@H]1C1CCCCC1` the composite z-score was 0.15. For `COCCOC(=O)N1C(=O)[C@@]2(c3cc(C#CCC(C(=O)OC)C(=O)OC)ccc31)[C@H](C(N)=O)[C@H]1C(=O)O[C@H](c3ccccc3)[C@H](c3ccccc3)N1[C@@H]2c1ccccc1OCCO`, the composite z-score was 0.997. Compound `CN1C(=O)C2CC=C(C3=CCO[C@@H]3[C@H]3CCCN3S(=O)(=O)c3ccccc3[N+](=O)[O-])CC2C1=O` (stereo not given in full) has a composite z-score of 1.11. `COc1cccc(C)c1NC(=O)O[C@H]1[C@H](OC(=O)Nc2ccccc2)[C@@H](OC(=O)Nc2ccccc2)[C@@H](OC)O[C@@H]1CO` was tested, and the composite z-score was 1.5. For `COCCCNC(=O)[C@@]1(c2ccc([N+](=O)[O-])cc2)CC(=O)N(C2CCCCC2)[C@@H]1c1ccc(CO)cc1I`, the composite z-score was 1.62. `CO[C@H]1O[C@H](CO)[C@@H](OC(=O)Nc2cccc(F)c2)[C@H](OC(=O)c2cc3ccccc3[nH]2)[C@H]1OC(=O)c1cc2ccccc2[nH]1` showed a composite z-score of -0.233. In the case of `C=C(COC)/C(=C/C[C@@H](OC(C)=O)c1cccc(OCCO)c1)c1cnc2ccccc2c1`, the composite z-score was -0.219. In the case of `CCCC[C@@H](O)C1=C(C)Cn2c(=O)n(-c3ccccc3)c(=O)n2[C@H]1CO`, the composite z-score was -0.0833. `CCCCC(=C=CC[C@@H](O)c1ccccc1OCCO)C[C@@H](O)c1ccccn1` was tested, and the composite z-score was 1.55.
